FMDV inh = antivirals against foot and mouth disease virus; FMDV antiviral cell-based qHTS; Potency, µM (titrated, usually from 57.9 µM), for the others: at the highest dose activity change, negative = inhibition, actives largely listed as inhibitors; 410,000 compounds, 1.2% hits; AID 1159524; calls by dose curve; tested in HEK293T cells; further: read-out not given here; potency means the concentration at half of the fitted maximal effect; nearly all actives have a fitted effect of over 45% in size
Vaccinia Venus = inhibitors of vaccinia virus (Venus reporter); Vaccinia virus Venus reporter expression, fluorescence; 330,000 compounds, 0.46% hits; Potency, µM (titrated, usually from 36.5 µM), without a hit: at the highest dose activity change, negative = inhibition, actives largely listed as inhibitors; calls by dose curve; tested in A549 cells; further: potency means the concentration at half of the fitted maximal effect; nearly all actives have a fitted effect of over 30% in size
FBPA Giardia inh = inhibitors of Giardia lamblia fructose-1,6-bisphosphate aldolase. purified Giardia FBPA. AID 2451. A8B2U2. 290,000 compounds, 0.71% hits. Potency, µM (top dose mostly 59.6 µM), for inactives: top-dose activity, negative = inhibition, hits mostly inhibitors; further: potency means the concentration at half of the fitted maximal effect; nearly all actives have a fitted effect of over 55% in size
Target sequence (A8B2U2 whole entry, looked up): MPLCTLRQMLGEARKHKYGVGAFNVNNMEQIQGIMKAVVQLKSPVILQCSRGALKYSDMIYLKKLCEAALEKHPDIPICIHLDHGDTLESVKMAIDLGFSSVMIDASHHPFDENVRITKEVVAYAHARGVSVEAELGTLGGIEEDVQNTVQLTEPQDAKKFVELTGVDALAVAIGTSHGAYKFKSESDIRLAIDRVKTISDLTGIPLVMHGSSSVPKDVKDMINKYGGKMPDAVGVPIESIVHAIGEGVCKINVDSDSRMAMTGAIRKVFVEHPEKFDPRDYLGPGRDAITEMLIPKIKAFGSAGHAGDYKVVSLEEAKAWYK
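40 nM FBPA preincubated 10 min at RT with compound (up to 57.5 uM final), then substrate plus GAPDH/TPI/NAD/arsenate coupling and diaphorase/resazurin added. Fluorescence read after 20 min at RT, 525/598 nm.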
VACV mCherry inh = vaccinia inhibition (mCherry reporter) | AID 720579 | 310,000 compounds, 0.63% hits | Vaccinia virus mCherry reporter infection, fluorescence | Potency, µM (highest dose often 36.5 µM), for inactives: top-dose activity change, negative = inhibition, hits mostly inhibitors; calls by dose curve; tested in A549 cells; further: potency means the concentration at half of the fitted maximal effect; nearly all actives have a fitted effect of over 35% in size
HCMV inh = human cytomegalovirus inhibition; HFF cells, HCMV-luciferase reporter, 72 h; active compounds read low; activity change, negative = inhibition, % at 57.5 µM; 410,000 compounds, 4.5% hits; in the data active means activity change below about -60%; inconclusive means no clear call, values can overlap the other calls; inactive means above about -39%
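Luciferase read-out from HCMV-luciferase-infected HFFs (MOI 1 PFU/cell) 72 h post infection at 37C; compounds added after 16 h cell attachment; activity normalized between buffer-only basal and Salinomycin (10uM) inhibitor controls.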
HCV inhibitor = HCV inhibition. Huh7.5.1 HCVcc-Cre infection, luciferase reporter, 44 h. Potency, µM (titrated, usually from 41.8 µM), inactives show top-dose activity change, negative = inhibition, hits mostly inhibitors. 340,000 compounds, 3.4% hits; further: potency means the concentration at half of the fitted maximal effect
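After 44 h co-culture of compound, cells and HCVcc-Cre (~0.5 moi), substrate is added for 15 min at room temperature and luciferase measured over 15 sec. Cells were seeded at 1,000/well and pre-cultured 4 h.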
* marks the source's active call; other numbers are inactive results; i = inactive; ? = inconclusive; · = no result shown; [ ] = remark or other dose. Shown are actives, neighbours in structure and some others; about 7.5% of the full set was active somewhere. Unless noted, the call rests on the fitted dose curve; in most records, active means well fitted curve in the direction sought with a large enough effect; inconclusive means small, poorly fitted or top-dose-only effect, or another doubt; inactive means no such curve, though single readings can be large; an effect the other way counts as inactive or inconclusive. On the % scale 0 is the no-effect control and ±100 the full control effect.

SMILES | FMDV inh | Vaccinia Venus | FBPA Giardia inh | VACV mCherry inh | HCMV inh | HCV inhibitor
Cc1nc(C(=O)N(Cc2cc3ccc(F)cc3nc2N2CCC(O)CC2)CC2CCCO2)cs1 (stereo not given) | 7% | -6% | · | -12% | · | ·
COc1ccc(N2CCN(C(=O)c3cccc(NC(=O)c4nsc5ccccc45)c3)CC2)cc1 | 6% | -28% | · | i | 33 | ·
CCCCCCCCCC[n+]1ccc(/C=C/c2c(C)[nH]c3ccccc23)c2ccccc21 | · | i | · | i | · | ·
O=C(Nc1ncc(Cc2ccccc2Cl)s1)c1ccc(-c2cccc([N+](=O)[O-])c2)o1 | ? | · | 8% | · | -63* | 22µM*
Cc1ccc(C)c(NC(=O)CCC(=O)N/N=C/c2ccc[nH]2)c1 | -9% | · | -8% | · | -91* | 3.5µM*
O=c1[nH]c(Nc2nc3ccccc3o2)nc2c1CCCC2 | · | ? | -17% | ? | -99* | -11%
CSCCC(C(=O)NC(C)(C)C)n1c(-c2ccc3c(c2)OCO3)nc2ccccc21 (stereo not given) | -1% | -1% | · | -14% | 50 | ·
CC(=O)Nc1ccc2c(c1)Cc1c-2cc(Br)c(N)c1Br | 30% | -16% | · | -24% | -22 | 11µM*
O=C(CN1C(=O)COc2ccc(S(=O)(=O)N3CCCC3)cc21)NCCc1ccc(Cl)cc1 | 8% | -16% | · | -16% | -73* | ·
O=C(Nc1nc(NC(=O)c2ccco2)n(-c2ccccc2)n1)c1ccccc1 | · | ? | ? | ? | -100* | ?
CN(C)c1ccc(/C=C/c2ccnc3ccccc23)cc1Cl | · | -18% | · | -4% | · | ·
CCCNC(=O)OC[C@H]1O[C@@H](CCO/N=C2/[C@H]3O[C@@H]3[C@@H](O)[C@H]3[C@H]2CCn2c(=O)n(-c4ccccc4)c(=O)n23)C=C[C@@H]1Oc1ccc(OC)cc1 | · | · | 1%[12.9 µM] | · | · | ·
Cc1cc(O)c(C(c2ccccc2Cl)N2CCN(c3ccccc3)CC2)c(=O)n1Cc1ccco1 (stereo not given) | ? | -17% | · | -15% | 17 | ·
COc1ccc(-c2cc(C(F)(F)F)n3nc(C(=O)NCCCN4CCOCC4)cc3n2)cc1 | -21% | -5% | 1% | 2% | -21 | 11µM*
CCCCCOC(=O)C1C(c2ccccc2)C(C(=O)O)C1c1ccccc1 (stereo not given) | -23% | -5% | 18% | -11% | -93* | 24%
CCOC(=O)NNC(=O)CCn1c2c(c3ccccc31)CCCC2 | -5% | · | -14% | · | -89* | ?
NS(=O)(=O)c1ccc(CCNC(=O)Cc2ccc(Cl)cc2)cc1 | -17% | -12% | 7% | i | 2 | 7%
CCCCC/C=C\C/C=C\C/C=C\C=C\[C@@H](O)CCCC(=O)O | -18%[0.463 µM] | -9%[0.293 µM] | 0% | -14%[0.293 µM] | · | ·
CCCC#Cc1ccc2c(c1)O[C@@H](CN(C)Cc1ccc3c(c1)OCO3)[C@H](C)CN([C@@H](C)CO)S2(=O)=O | -22% | -19% | · | -10% | -6 | ·
CCOC(=O)C1=C(CCc2ccccc2)NC(=O)NC1c1ccc(C#N)cc1 (stereo not given) | -20% | -17% | · | -14% | -31 | -3%
COc1ccccc1CNc1nc(NCc2ccccc2SC)c2sccc2n1 | ? | ? | · | ? | -77* | ·
CCCCOC(=O)NS(=O)(=O)c1sc(CC(C)C)cc1-c1ccc(Cn2c(CC)nc3c(C)cc(C)nc32)cc1 | · | · | -2% | · | · | 13µM*
COc1ccc(Cc2c(-c3ccc(OC)c(OC)c3)nc3cc(C)c(Br)c(C)n23)c(C)c1 | -19% | -3% | · | -4% | -17 | ·
Nc1c(OS(=O)(=O)c2ccccc2)cccc1OS(=O)(=O)c1ccccc1 | 64% | -22% | · | i | 119 | ·
CCCNC(=O)C1(C)CCN(C(=O)c2cccc(Cl)c2)C1 (stereo not given) | -14% | 3% | · | 35% | -1 | ·
SMILES | FMDV inh | Vaccinia Venus | FBPA Giardia inh | VACV mCherry inh | HCMV inh | HCV inhibitor
Cc1nc2cc(NC(=O)[C@@H]3C[C@@H](Sc4ccccn4)CN3Cc3ccc4c(c3)OCCO4)ccc2s1 | 4% | 5% | · | 10% | · | ·
O=C(CCl)c1cc2c3c(c1)CC(=O)N3CCC2 | 22µM* | -7% | -12% | ? | 25 | -13%
Cc1cccc(/C=N/NC(=O)c2c(-c3ccccc3)noc2C)c1O | -26% | -28% | · | 0.56µM* | -113* | ?
Cc1ccc(C(CNS(=O)(=O)c2ccc([N+](=O)[O-])cc2)N2CCN(C)CC2)cc1 (stereo not given) | 0% | -7% | · | ? | -15 | 11µM*
CC1(C)Cc2c(cnn2-c2ccccc2)C(NC(=O)CCc2ccc(=O)[nH]n2)C1 (stereo not given) | -3% | -17% | 7% | i | 12 | ·
Cc1cc(C)cc(-n2ccn(Cc3ccc(F)cc3)c(=O)c2=O)c1 | -6% | -9% | · | -11% | ? | ·
O=[N+]([O-])c1ccc(Cl)c(C2Nc3cccc4cccc(c34)N2)c1 | -23% | · | ? | · | -81* | -29%
COc1ccc2c(c1)-c1nc(-n3ncc(C(=O)N(C)C(C)c4ccon4)c3C3CC3)ncc1CC2 (stereo not given) | -75% | ? | · | ? | · | ·
O=C(CCc1ccc(S(=O)(=O)N2CCOCC2)cc1)N/N=C/c1ccc(O)c(O)c1O | 40µM* | 0% | ? | i | -98* | -22%
O=C(N/N=C/c1c(F)c(F)c(F)c(F)c1F)c1cccc(S(=O)(=O)N2CCOCC2)c1 | -9% | · | 6% | · | -11 | 5%
Cc1cccc(OCC(=O)N2CCN(C(=O)c3ccc([N+](=O)[O-])cc3)CC2)c1 | -16% | 3% | -1% | i | -61* | -7%
COc1cc(/C=N/N=C2/NC(=O)C(c3ccccc3)S2)ccc1O (stereo not given) | 29% | -17% | -1% | -19% | -65* | 8%
CCN1C(C(=O)c2ccccc2)=C(OC(=O)COc2ccccc2)c2ccccc2S1(=O)=O | -8% | -30% | · | -29% | -60* | ·
Cn1c(-c2cccc(Br)c2)n[nH]c1=O | -7% | -18% | -3% | -20% | -72* | -1%
CCOC(=O)Cc1c[nH]c2ccc([N+](=O)[O-])cc12 | -13% | -16% | · | i | 46 | -17%
COc1ccc([C@@H]2C(C(=O)N3CCCC3)CC(=O)N2C(=O)CCc2ccccc2)cc1 (stereo not given in full) | · | · | · | · | -3 | ·
COc1cc2c(-c3ccc4[nH]ccc4c3)c(-c3ccc(C#N)cc3)oc(=O)c2cc1OC | -10% | -30% | · | ? | -25 | 11µM*
CC1CN=C(c2cc(Cl)c(N)c(Cl)c2)c2c3ccc(C(F)(F)F)cc3[n+]([O-])n21 (stereo not given) | · | · | · | · | 40 | ·
OC[C@@H]1CCC[C@@H](n2cnc3c(=S)nc[nH]c32)O1 | · | -20% | · | -16% | · | ·
COc1cccc(NC(=O)CSC2=Nc3ccccc3C3=NC(CC(=O)NCc4ccc5c(c4)OCO5)C(=O)N23)c1 (stereo not given) | -19% | -10% | · | -12% | 36 | ·
Cn1nc(C(=O)Nc2nc(-c3ccccn3)cs2)c2ccccc2c1=O | -16% | -15% | · | i | -31 | ?

Source: PubChem BioAssay (National Center for Advancing Translational Sciences (NCATS))
